Unmarked numbers belong to inactive results. Records with an inconclusive call do not appear. A call without a number means that no potency is given here. Active and inactive are the calls of the source. Unless noted, calls come from the whole dose curve; as a rule, active = well fitted curve in the direction sought with a large enough effect; inconclusive = small, poorly fitted or top-dose-only effect, or another doubt; inactive = no such curve, though single readings can be large; an effect the other way counts as inactive or inconclusive.
Key:
[1] = Cell Viability - BJ (AID 421; calls by dose curve;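 note: potency is the fitted concentration of half-maximal effect; cells exposed to compound for 40 hours at 37 °C before readout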); details: BJ fibroblast viability, qHTS
In short: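 Normal human BJ foreskin fibroblasts, 1500/well in complete medium, treated 40 hr at 37 °C. Cellular ATP by CellTiter-Glo luminescence; normalized to DMSO and 100 uM tamoxifen, AC50 from Hill fit.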

[2] = Cell Viability - Jurkat (AID 426;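 active = dose-dependent loss of cell ATP signal giving a full or clear fitted curve, ranked by lower potency value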; note: potency is the fitted concentration of half-maximal effect); details: qHTS
In short: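 qHTS, 1536-well; Jurkat E6-1, 5000 cells/well, complete medium; cpd 40 hr, 37 °C; CellTiter-Glo 20 min RT; luminescence. AC50 by Hill fit.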

[3] = Cell Viability - Hek293 (AID 427;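 active = compounds whose dose-response curve shows a full or clear partial loss of cell viability, called from curve shape rather than a numeric limit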;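 note: potency is the fitted concentration of half-maximal effect; cells exposed to compound for 40 hours at 37 °C before reading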); details: qHTS
In short: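 HEK293 cells in complete medium were exposed to compound for 40 hr at 37 °C, then cellular ATP was read by CellTiter-Glo luminescence. Data were normalized to DMSO (basal) and 100 uM tamoxifen (100% inhibition), and AC50 came from Hill fits.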

[4] = Cell Viability - MRC5 (AID 434; calls by dose curve;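 note: potency is the fitted concentration of half-maximal effect; potency reflects cytotoxicity seen as loss of intracellular ATP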); details: MRC5 lung fibroblast viability, qHTS
In short: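 qHTS cytotoxicity in human lung fibroblast MRC5 cells; 40 hr treatment, 37 °C; cellular ATP by luciferase luminescence; DMSO = 0%, 100 uM tamoxifen = 100% inhibition; Hill-fit AC50.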

[5] = Cell Viability - SK-N-SH (AID 435; calls by dose curve;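 note: potency is the fitted concentration of half-maximal effect; compound exposure lasted 40 h at 37 °C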); details: SK-N-SH neuroblastoma cell viability qHTS
In short: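 SK-N-SH human neuroblastoma cells (1500/well) were exposed to compounds in complete medium for 40 h at 37 °C, and intracellular ATP was then measured by CellTiter-Glo luminescence. AC50 was taken from Hill fits, normalized to DMSO and 100 uM tamoxifen.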

[6] = molecular target: Mitogen-activated protein kinase 10 (Mus musculus) (UniProt Q61831); test: JNK3 AlphaScreen Assay (AID 530; active = well fitted curve in either direction with a large enough effect, not every such curve was filed as active;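 note: kinase came from lysate of stimulated human HepG2 cells; signal reports phosphorylation of biotinylated GST-cJun 1-79 at Ser73 with 10 µM ATP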); details: JNK3 lysate, c-Jun phosphorylation; series mostly up to 57.1 µM
In short: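 Compound titrations were preincubated 15 minutes at room temperature with substrate, antibody and pre-activated JNK3-containing HepG2 lysate. Reactions were started with 10 uM ATP and stopped with EDTA-containing bead buffer for AlphaScreen detection.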

[7] = Cell Viability - N2a (AID 540); details: N2a mouse neuroblastoma cell viability; activity change, negative = cytotoxicity: at 92.2 µM (top of the series); note: nearly all actives have a fitted effect of over 45% in size; note: potency is the fitted concentration of half-maximal effect
In short: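 Luminescent ATP signal (CellTiter-Glo, 20 min at room temperature) served as the viability read-out after N2a cells were treated with compounds for 40 hours at 37 °C. Concentration-response data were fitted to the Hill equation for AC50.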

[8] = Cell Viability - NIH 3T3 (AID 541); details: NIH 3T3 cell viability, qHTS; series mostly up to 92.2 µM; note: nearly all actives have a fitted effect of over 25% in size; note: potency is the fitted concentration of half-maximal effect
In short: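 Luminescent ATP signal (CellTiter-Glo) served as the viability read-out after NIH 3T3 cells were exposed to compounds over a concentration range for 40 hr at 37 °C. Hill-equation modelling of concentration-response data gave AC50.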

[9] = Cell Viability - H-4-II-E (AID 543); details: H-4-II-E rat hepatoma viability; series mostly up to 92.2 µM; note: nearly all actives have a fitted effect of over 35% in size; note: potency is the fitted concentration of half-maximal effect
In short: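 Luminescent ATP signal (CellTiter-Glo) served as the viability read-out, with cytotoxicity seen as a concentration-dependent ATP drop. Cells were treated for 40 hours in complete medium. AC50 values derive from Hill-equation modelling.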

[10] = Cell Viability - SH-SY5Y (AID 544); details: SH-SY5Y neuroblastoma cell viability; series mostly up to 92.2 µM; note: nearly all actives have a fitted effect of over 55% in size; note: potency is the fitted concentration of half-maximal effect
In short: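 Luminescent ATP read-out (CellTiter-Glo) measures loss of viable SH-SY5Y neuroblastoma cells after 40 hr compound exposure at 37 °C. AC50 values derive from standard Hill modelling of qHTS concentration-response data.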

[11] = Cell Viability - Mesenchymal (AID 546); details: mesenchymal cells viability, qHTS; series mostly up to 91.7 µM;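 note: cells exposed to compound for 40 hours before reading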; note: potency is the fitted concentration of half-maximal effect
In short: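 AC50 values reflect the drop in intracellular ATP in a human kidney mesenchymal line derived from normal glomeruli. Treatment lasts 40 hr at 37 °C in complete medium, and the signal comes from CellTiter-Glo luminescence.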

[12] = Cellular Toxicity (caspase-3) HepG2 (AID 654); details: HepG2 caspase-3 activation, luminescence, 0% = DMSO only, 100% = tamoxifen; series mostly up to 92.2 µM;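 note: cells exposed to compound for 16 hours before reading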
In short: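 Cells plated 5 hr at 37 °C, compound added, incubated 16 hr at 37 °C. Caspase-Glo 3/7 reagent followed, 20 min at room temperature, then luminescence read. Activation scored as signal increase; AC50 from Hill fit.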

[13] = Cellular Toxicity (caspase-3) Jurkat (AID 655); details: Jurkat caspase-3 activation, luminescence, DMSO = 0%, tamoxifen = 100%; series mostly up to 92.2 µM;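 note: cells exposed to compound for 16 h at 37 °C before reading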
In short: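 Jurkat cells (5000/well) in complete medium were treated with compounds for 16 hr at 37 °C, then Caspase-Glo 3/7 luminescence was read after 20 min at room temperature. Data normalized to DMSO (basal) and 100 uM tamoxifen (100%); AC50 from Hill fit.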

[14] = Cellular Toxicity (caspase-3) HUV-EC-C (AID 656); details: HUV-EC-C cells, caspase-3 activation (apoptosis), vehicle = 0, 100 µM tamoxifen = 100%; series mostly up to 92.2 µM
In short: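 HUV-EC-C endothelial cells, 1000/well, were pre-incubated 5 hr at 37°C, then exposed to compounds for 16 hr at 37°C. Caspase-Glo 3/7 luminescence was read after 20 min at room temperature. AC50 came from Hill fits, normalized to DMSO and 100 uM tamoxifen.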

[15] = molecular target: Cytochrome P450 1A2 (Homo sapiens) (UniProt P05177); test: p450-cyp1a2 (AID 410; calls by dose curve); details: recombinant CYP1A2, luciferin-ME demethylation, luminescence; series mostly up to 57 µM
In short: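 Luminescent readout of luciferin formed from Luciferin-ME by human CYP1A2; data normalized against complete inhibition by 57 uM furafylline. Enzyme 20nM, substrate 100uM at Km, 100mM KPO4 buffer, 60 min reaction at room temperature.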

[16] = molecular target: Glucocorticoid receptor (Homo sapiens) (UniProt P04150); test: GR-GFP Redistribution (AID 450;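 active = compounds whose dose series gives a full or clear partial fitted curve of increased nuclear translocation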; note: potency is the fitted concentration of half-maximal effect); details: U2OS GR-GFP nuclear translocation, laser cytometry, 2 h
[17] = NFAT Signaling Pathway (AID 444; active = well fitted curve in either direction with a large enough effect, not every such curve was filed as active;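 note: carbachol stimulus at about its EC50 of 1 µM final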); details: Jurkat NFAT-bla M1, carbachol, beta-lactamase ratio, 5 h; at 38 µM (top of the series)
In short: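 Read-out: CCF4 FRET ratio (460 nm/530 nm) after 1 h RT dye loading, used for %activity and AC50 from titration series. Cells: Jurkat NFAT-β-lactamase/M1 line, treated with compound plus 1 uM carbachol for 5 h, 37 °C.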

[18] = molecular target: 3',5'-cyclic-AMP phosphodiesterase 4B (Homo sapiens) (UniProt Q07343); test: qHTS Assay for Inhibitors of PDE-IV (AID 607; active = well fitted activation curve with a large enough effect in the main read-out, with a control signal flat, not every such curve was filed as active); details: HEK293 ACTOne CNG channel cells, membrane potential fluorescence; series mostly up to 22.9 µM
In short: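 HEK293 ACTOne cells with CNG channel (1000/well), endogenous PDE4; membrane potential dye, compounds up to 22.9 uM final. Fluorescence Ex 535/Em 590; RO 20-1724 (100 uM final) as reference.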

Glucocorticoid receptor (Homo sapiens), sequence (P04150 whole entry, looked up): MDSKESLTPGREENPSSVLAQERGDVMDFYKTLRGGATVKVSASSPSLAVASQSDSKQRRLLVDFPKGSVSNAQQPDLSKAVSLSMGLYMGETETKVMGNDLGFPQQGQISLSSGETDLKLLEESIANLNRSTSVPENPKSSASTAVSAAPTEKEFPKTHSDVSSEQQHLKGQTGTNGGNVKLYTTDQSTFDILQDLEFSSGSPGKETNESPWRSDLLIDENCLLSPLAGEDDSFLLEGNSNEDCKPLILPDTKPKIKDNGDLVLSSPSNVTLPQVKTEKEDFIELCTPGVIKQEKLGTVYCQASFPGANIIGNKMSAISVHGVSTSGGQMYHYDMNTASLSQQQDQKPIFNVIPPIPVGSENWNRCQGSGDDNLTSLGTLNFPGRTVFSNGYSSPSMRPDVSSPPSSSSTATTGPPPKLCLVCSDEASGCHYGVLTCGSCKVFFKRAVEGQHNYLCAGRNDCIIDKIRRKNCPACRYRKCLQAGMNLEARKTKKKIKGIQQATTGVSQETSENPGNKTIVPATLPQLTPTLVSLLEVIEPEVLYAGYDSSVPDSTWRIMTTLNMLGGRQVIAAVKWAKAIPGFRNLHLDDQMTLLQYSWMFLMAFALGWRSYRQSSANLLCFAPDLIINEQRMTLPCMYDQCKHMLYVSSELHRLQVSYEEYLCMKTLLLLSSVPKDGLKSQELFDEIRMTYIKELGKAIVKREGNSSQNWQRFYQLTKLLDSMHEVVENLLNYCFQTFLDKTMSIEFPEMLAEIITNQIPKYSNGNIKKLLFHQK
3',5'-cyclic-AMP phosphodiesterase 4B (Homo sapiens), sequence (Q07343 whole entry, looked up): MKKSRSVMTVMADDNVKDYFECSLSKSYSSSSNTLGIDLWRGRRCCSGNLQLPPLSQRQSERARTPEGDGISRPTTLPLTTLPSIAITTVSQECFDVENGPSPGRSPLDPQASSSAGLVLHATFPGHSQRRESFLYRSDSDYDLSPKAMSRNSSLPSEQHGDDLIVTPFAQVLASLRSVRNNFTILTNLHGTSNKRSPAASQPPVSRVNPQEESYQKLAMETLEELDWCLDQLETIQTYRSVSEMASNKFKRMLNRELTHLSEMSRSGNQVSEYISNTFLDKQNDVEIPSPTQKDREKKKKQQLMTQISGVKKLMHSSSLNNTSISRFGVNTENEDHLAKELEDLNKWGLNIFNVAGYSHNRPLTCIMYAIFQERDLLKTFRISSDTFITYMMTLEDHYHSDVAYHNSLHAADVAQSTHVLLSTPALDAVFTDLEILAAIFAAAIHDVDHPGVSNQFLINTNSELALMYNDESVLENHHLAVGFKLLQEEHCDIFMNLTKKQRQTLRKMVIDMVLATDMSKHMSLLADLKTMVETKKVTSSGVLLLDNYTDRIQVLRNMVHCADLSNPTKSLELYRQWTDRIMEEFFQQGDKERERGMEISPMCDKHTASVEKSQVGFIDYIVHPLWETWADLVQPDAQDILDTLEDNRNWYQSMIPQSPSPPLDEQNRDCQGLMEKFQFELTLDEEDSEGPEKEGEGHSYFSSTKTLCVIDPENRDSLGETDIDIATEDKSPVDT
Cytochrome P450 1A2 (Homo sapiens), sequence (P05177 whole entry, looked up): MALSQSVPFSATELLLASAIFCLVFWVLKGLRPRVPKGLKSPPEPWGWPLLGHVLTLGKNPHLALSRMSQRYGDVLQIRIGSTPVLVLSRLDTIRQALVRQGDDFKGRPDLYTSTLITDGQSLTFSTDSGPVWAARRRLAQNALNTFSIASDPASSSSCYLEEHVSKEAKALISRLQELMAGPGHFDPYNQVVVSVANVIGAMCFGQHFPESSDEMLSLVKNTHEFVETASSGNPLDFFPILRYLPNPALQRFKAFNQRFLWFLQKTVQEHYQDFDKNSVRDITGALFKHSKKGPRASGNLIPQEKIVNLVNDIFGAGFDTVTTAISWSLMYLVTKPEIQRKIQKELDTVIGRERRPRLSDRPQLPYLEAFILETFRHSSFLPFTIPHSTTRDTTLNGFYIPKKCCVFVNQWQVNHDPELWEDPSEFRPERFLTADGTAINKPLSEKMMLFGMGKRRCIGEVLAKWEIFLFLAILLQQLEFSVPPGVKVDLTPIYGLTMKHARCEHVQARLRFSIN

Structure (SMILES) | Potency [1] | Potency [2] | Potency [3] | Potency [4] | Potency [5] | outcome [6] | activity change, negative = cytotoxicity [7] | Potency [8] | Potency [9] | Potency [10] | Potency [11] | outcome [12] | outcome [13] | outcome [14] | Potency [15] | Potency [16] | activity change, negative = inhibition [17] | Potency [18] | Potency [7]
O=C(O)COc1ccccc1 | > 92 µM | > 92 µM | > 92 µM | > 92 µM | > 92 µM | inactive | -9.54% | inactive | inactive | inactive | inactive | inactive | inactive | inactive |  |  |  |  | 
COC(=O)[C@@H](N)CCCN=C(N)N[N+](=O)[O-] |  |  |  |  |  | inactive |  |  |  |  |  |  |  |  | inactive | > 46 µM |  |  | 
O=[N+]([O-])c1c(Cl)c(Cl)cc(Cl)c1Cl | > 92 µM | > 92 µM | > 92 µM | > 92 µM | > 92 µM | inactive | 3.06% |  | inactive | inactive | inactive | inactive | inactive | inactive |  |  |  |  | 
CCOCCOC(C)=O | > 92 µM | > 92 µM | > 92 µM | > 92 µM | > 92 µM | inactive | -15.1% | inactive | inactive | inactive | inactive | inactive | inactive | inactive |  |  |  |  | 
Cc1c(C(=O)c2cccc3ccccc23)c2cccc3c2n1[C@H](CN1CCOCC1)CO3 |  |  |  |  |  | inactive |  |  |  |  |  |  |  |  |  | > 46 µM | -21.8% | inactive | 
CCOP(=O)(NC(C)C)Oc1ccc(SC)c(C)c1 (configuration not stated) | > 92 µM | > 92 µM |  | > 92 µM | > 92 µM | inactive | -29.1% |  | inactive | 12.6 µM (active) | inactive | inactive | inactive | inactive |  |  |  |  | 
CC(=O)[O][Hg][c]1ccccc1 | 5.56 µM (active) | 0.47 µM (active) | 2.24 µM (active) | 10.9 µM (active) | 2.17 µM (active) | inactive |  | 0.0631 µM (active) | 2 µM (active) | 0.126 µM (active) | 2 µM (active) | inactive |  | inactive |  |  |  |  | 10 µM (active)
Nc1ccc([N+](=O)[O-])cc1 | > 92 µM | > 92 µM | > 92 µM | > 92 µM | > 92 µM | inactive | 0.412% | inactive | inactive | inactive | inactive | inactive | inactive | inactive |  |  |  |  | 
NC(=NCCC[C@H](N)C(=O)O)N[N+](=O)[O-] |  |  |  |  |  | inactive |  |  |  |  |  |  |  |  |  | > 46 µM |  |  | 
OCCCBr | > 92 µM | > 92 µM | > 92 µM | > 92 µM | > 92 µM | inactive | 9.77% | inactive | inactive | inactive | inactive | inactive | inactive | inactive |  |  |  |  | 
O=[N+]([O-])c1c2ccccc2cc2ccccc12 | > 92 µM | > 92 µM | > 92 µM | > 92 µM | > 92 µM | inactive | -0.277% | inactive | inactive |  | inactive | inactive | inactive | inactive |  |  |  |  | 
COC(C)(C)CCCC(C)C/C=C/C(C)=C/C(=O)OC(C)C (configuration not stated) | > 92 µM | > 92 µM | > 92 µM | > 92 µM | > 92 µM | inactive | -12% | inactive | inactive | inactive | inactive | inactive | inactive | inactive |  |  |  |  | 
O=S(=O)(c1ccc(Cl)cc1)c1ccc(Cl)cc1 | > 92 µM | > 92 µM | > 92 µM | > 92 µM | > 92 µM |  | -29.1% |  | inactive | inactive | inactive | inactive | inactive | inactive |  |  |  |  | 
